p53ts 32C kill – kills p53ts cells at the permissive temperature | H1299-p53A138V at 32C, ATP luminescence viability, 24 h | Potency, µM (doses to about 46.1 µM), for inactives: at the top dose activity change, negative = cytotoxicity, hits mostly cytotoxic | 130,000 tested, 0.93% active;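 also: 0% = DMSO and -100% = full killing by reference compound; nearly all actives have a fitted effect of over 55% in size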
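H1299-p53 A138V cells (temperature-sensitive p53) exposed 24 h to up to 46 uM compound at 32C, where p53 is wild-type in conformation. Viability read as ATP luminescence and normalised to DMSO and 100 uM tamoxifen. AC50 fitted with the Hill equation.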
IkB sig inh – suppresses IkB signaling in ABC-DLBCL reporter cells. ABC-DLBCL IkBa-CBG/CBR dual luciferase ratio, 4 h; response scale: scaled: untreated 0%, proteasome inhibitor 100%. Potency, µM (doses to about 57.1 µM), for inactives: top-dose IkBa stabilization activation. 110,000 tested, 0.04% active. AID 445; active = well fitted curve in the direction sought with a large enough effect in the signal ratio, not every such curve was filed as active; inconclusive = small, poorly fitted or top-dose-only effect, or a change in a side signal; the % refers to the signal ratio;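 also: the direction sought is a rising ratio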
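Curves were fitted separately to fusion (green), unfused (red) and ratio luminescence, then classed by r2, magnitude and activity. Cells: OCI-Ly3, 4 h compound plus doxycycline at 37C; 10 uM MG-132 defined full response.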
ERK AVP block – blocks ERK signaling stimulated by vasopressin. HEK293-V1b, vasopressin-stimulated pERK AlphaScreen. Potency, µM (highest dose often 57.5 µM), without a hit: at the top dose activity, negative = inhibition, most hits filed as inhibitors. 72,000 tested, 0.99% active. AID 995; also: % is scaled to controls: 0 for no effect and ±100 for the full control effect; nearly all actives have a fitted effect of over 55% in size
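HEK293 cells stably expressing V1b receptor, preincubated 30 min at 37 °C with compound, then stimulated 5 min with 25 nM vasopressin. Phospho-ERK by AlphaScreen SureFire after 5 h RT; normalized to DMSO and vasopressin; AC50 by Hill fit.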
Imprint erasure – genomic imprint erasure induction. Potency, µM (titrated, usually from 60.7 µM), for the others: top-dose activity change, positive = activation, usual class: activators. 110,000 tested, 0.02% active. mouse ES Peg3-LacZ reporter, beta-gal luminescence, 40 h. AID 1948
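Imprint erasure is scored as LacZ activity from the silenced maternal Peg3 allele in feeder-free female ES cells cultured 40 h with LIF. Luminescence is normalized to in-plate negative controls and fitted to the Hill equation.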
p53ts 39C kill – kills p53ts cells at the nonpermissive temperature | H1299-p53A138V viability at 39C, ATP luminescence, 24 h | Potency, µM (titrated, usually from 46.1 µM), for inactives: at the highest dose activity change, negative = cell killing, most hits filed as cytotoxic | 130,000 tested, 1.5% active | AID 902; also: % is scaled to controls: 0 for no effect and ±100 for the full control effect; nearly all actives have a fitted effect of over 55% in size
* = called active by the depositor; u = inconclusive; x = no result shown; [ ] = dose if it differs, or a comment. The list is not random: actives were taken first. Their share in the collection is about 2.3%. Unless noted, calls follow the shape of the dose curve; as a rule, active = well fitted curve in the direction sought with a large enough effect; inconclusive = small, poorly fitted or top-dose-only effect, or another doubt; inactive = no such curve, though single readings can be large; an effect the other way counts as inactive or inconclusive. Potency is read from the fitted curve at half-maximal effect.

SMILES	p53ts 32C kill	IkB sig inh	ERK AVP block	Imprint erasure	p53ts 39C kill
O=C(O)/C=C\C(=O)Nc1ncn[nH]1	-5%[9.22 µM]	0%[11.4 µM]	11%[11.5 µM]	-2%[10.9 µM]	-2%[9.22 µM]
O=C(Nc1ccc2c(c1)nc1n2CCN(C2CCCCC2)C1)c1ccco1	0%	0%	-11%	-9%	2%
COC(=O)[C@H](C)NC(=O)Nc1ccc(Oc2ccccc2)cc1	6%	1%	25µM*	4%	-1%
Cc1cccc(CSc2nc(=O)c3c(n2C)NC(=O)CC3c2cc(F)cc(F)c2)c1 (stereo not drawn)	8%	u	x	-16%[10.9 µM]	-5%
O=C1CC(c2ccc3c(c2)OCO3)c2cc(O)ccc2O1 (stereo not drawn)	x	x	x	-8%	x
NC(=O)C[C@H](N)C(N)=O	-5%[9.22 µM]	1%[11.4 µM]	-17%[11.5 µM]	-19%[10.9 µM]	4%[9.22 µM]
COc1ccc(OCc2nnc3n2N=C(c2ccc(OC)cc2)CS3)cc1	-6%	u	25µM*	7%	-20%
O=C(Nc1ccc(NC(=O)c2ccco2)nc1)c1ccccn1	13µM*	u	3%	-90%	13µM*
Cc1cc(N2CCN(C)CC2)nc2ccc(NC(=O)Nc3ccccc3Cl)cc12	10µM*	u	x	-9%[10.9 µM]	13µM*
CCc1ccc(OCC(=O)Nc2ccc3c(c2)c2ccccc2n3CC)cc1	u	-3%	x	-6%[10.9 µM]	u
Cc1noc(C)c1-c1nc(NCc2ccccc2)c2ccccc2n1	-4%	2%[11.4 µM]	-28%	-6%	-17%
Cc1oc(-c2nc3ccccc3n2C)cc1C(=O)c1ccccc1	5µM*	u	-29%	-94%	4µM*
Nc1cc(N)cc(-c2nc3ccccc3[nH]2)c1	-3%	2%	10%	-2%	10%
CC1CCc2nc(NC(=O)C3CCCO3)sc2C1 (stereo not drawn)	10µM*	u	-11%	-57%	13µM*
O=C(c1ccncc1)N1CCN(C(=O)c2cccc3ccccc23)CC1	-5%	-1%	8%	-3%	8%
O=C(Nc1nc2c(s1)CCCC2)c1cc(-c2ccc3c(c2)OCO3)nc2ccccc12	x	x	x	x	-6%
CCOc1cccc2oc(-c3ccccc3Cl)cc(=O)c12	x	x	x	-8%	x
COc1cc([C@@H]2Oc3cc([C@H]4Oc5cc(O)cc(O)c5C(=O)[C@H]4O)ccc3O[C@H]2CO)ccc1O	30%	1%[11.4 µM]	4%	-16%	12%
CCOC(=O)c1ccc(NC(=O)Nc2ccc3c(c2)OCCO3)cc1	14%	u	25µM*	0%	7%
COc1ccc2c(c1OC)C(=O)N1c3ccccc3COC21 (stereo not drawn)	13µM*	2%	-10%	-47%	16µM*
COc1ccc(Cl)cc1NC(=O)CCCS(=O)(=O)c1nc(-c2ccc(OC)c(OC)c2)cc(C(F)(F)F)n1	u	u	x	-30%[10.9 µM]	3.2µM*
CCCCS(=O)(=O)c1oc(-c2ccc(F)cc2)nc1S(=O)(=O)c1ccccc1	10µM*	u	x	-42%[10.9 µM]	2µM*
CCN(CC)CC[n+]1ccc2c(C)c3[nH]c4ccccc4c3c(C)c2c1	20%[9.22 µM]	2%[11.4 µM]	5%[11.5 µM]	-21%[10.9 µM]	0%[9.22 µM]
Cc1cccc(C(=O)O)c1C[C@H]1NCC[C@H]2c3ccccc3N[C@@H]12	4%[9.22 µM]	0%[11.4 µM]	-2%[11.5 µM]	-9%[10.9 µM]	9%[9.22 µM]
CCOc1ncccc1C(=O)OCC(=O)c1cc(C)n(Cc2ccco2)c1C	13µM*	u	6%	-49%	-18%
SMILES	p53ts 32C kill	IkB sig inh	ERK AVP block	Imprint erasure	p53ts 39C kill
COc1cccc(-c2cc(=O)c3cc(O)ccc3o2)c1	u	-2%[11.4 µM]	u	-64%	13µM*
C[C@@]12CC[C@@H]3[C@H](CCC4=CC(=O)CC[C@]43C)[C@@H]1CC[C@@H]2C(=O)COS(=O)(=O)c1ccc(Br)cc1	10%[9.22 µM]	1%[11.4 µM]	-20%[11.5 µM]	21%[10.9 µM]	17%[9.22 µM]
O=C(O)C(NS(=O)(=O)c1cccc2cccnc12)c1ccccc1 (stereo not drawn)	4%	-1%	x	-4%	5%
Nc1nnc(-c2ccccc2)c(-c2ccccc2)n1	-12%	-4%	-32%	-8%	-3%
CN(Cc1ccccc1)c1nc2c(c(=O)[nH]c(=O)n2C)n1Cc1ccccc1	-6%	0%	u	-5%	4%
CS(=O)(=O)c1ccc(Sc2nc3ccccc3s2)c([N+](=O)[O-])c1	x	x	x	x	22µM*
CN(C)CCCn1cc(C2=C(c3c[nH]c4ccccc34)C(=O)NC2=O)c2ccccc21	-13%	u	0.79µM*	-29%	u
CCOC(=O)C1CCN(c2c(NCc3ccc(C(=O)O)cc3)c(=O)c2=O)CC1	7%	3%	x	u	2%
Cc1ccc(CNc2nc(-c3ccco3)nn2C(=O)c2ccccc2[N+](=O)[O-])cc1	u	-1%	x	-21%[10.9 µM]	10µM*
CCCn1c(NC(=O)c2ccc(Cl)c(S(=O)(=O)N3CCCC3)c2)nc2ccccc21	25%	u	3.2µM*	-17%	2%
O=[N+]([O-])c1ccc(Cl)c(CNc2ncnc3c2ncn3[C@@H]2CCCCO2)c1	8%[9.22 µM]	1%[11.4 µM]	6%[11.5 µM]	-8%[10.9 µM]	18%[9.22 µM]
Cc1ccc(-n2ncc3c(N4CCCCCC4)ncnc32)cc1	3.2µM*	2%	x	-46%[10.9 µM]	2.5µM*
CCCCNC(=O)CSc1nnc(C)c2c(C)n(-c3ccccc3)nc12	7%	u	x	11%[10.9 µM]	16µM*
c1ccc(-c2nc3nonc3nc2-c2ccccc2)cc1	u	6%	13µM*	-27%	13µM*
CCc1cccc(NC(=O)Cn2c(=O)n(CC(=O)NCCc3ccccc3)c(=O)c3ccccc32)c1	10µM*	u	x	-27%[10.9 µM]	6.3µM*
CCSc1ncc(Cl)c(C(=O)N2CCN(c3ccc(OC)cc3)CC2)n1	4%	u	x	-9%[10.9 µM]	0%
Cc1ccc(NS(=O)(=O)c2ccc3[nH]c4c(c3c2)CCCCCC4)cc1Cl	1%	u	x	-6%[10.9 µM]	25µM*
O=C(Nc1nc(-c2ccccc2)ns1)c1cccs1	0%	-4%	3%	-2%	9%
COc1ccc(-c2[nH]nc3nc(-c4cc(OC)c(OC)c(OC)c4)cc(C(=O)O)c23)cc1	-17%	0%	x	-13%[10.9 µM]	u
CN(C)CCNC(=O)c1ccc(-n2c(=O)c(=O)[nH]c3ccccc32)cc1	-2%	x	x	x	-4%
CN(Cc1ccccc1)C(=O)Nc1ccc2c(c1)N(C)C(=O)c1ccccc1S2	u	-4%	x	-17%[10.9 µM]	13µM*
CCN(c1ncnc2c1cnn2-c1cccc(Cl)c1)C1CCCCC1	u	-1%	x	-14%[10.9 µM]	u
COc1ccc2nc(NC(=O)c3cc(=O)c4ccccc4o3)sc2c1	u	u	x	-9%[10.9 µM]	10µM*
CCOC(=O)C1OC1c1ccccc1 (stereo not drawn)	x	0%	-11%	15%	x
CSc1ccccc1NC(=O)CCS(=O)(=O)c1nc(-c2ccc3c(c2)OCO3)cc(C(F)(F)F)n1	u	-2%	x	-7%[10.9 µM]	4µM*
CCc1ccc2nc(N3CCC(C(=O)NCCC(C)C)CC3)sc2c1	u	u	x	-13%[10.9 µM]	16µM*
S=C1N[C@H](c2ccccc2)N[C@H](c2ccccc2)S1	6%[9.22 µM]	1%[11.4 µM]	-17%[11.5 µM]	-12%[10.9 µM]	7%[9.22 µM]

High-throughput results (PubChem)
